Data from PubChem BioAssay AID540333 (Southern Research Specialized Biocontainment Screening …, 2011).
Among all 10,000 compounds or so, about 320 (3.2%) were called active. Cut-off read from the data, not from the text of the source: active = CPE inhibition mostly above about 9.1% (no sharp cut-off); inactive = mostly below about 7.2%. For the sample, actives were picked, then their nearest neighbours and some compounds at random.

assay: antivirals protecting cells from dengue CPE – CPE readout, HTS (AID 540333); details: Dengue virus CPE inhibition in host cells, at 20 µM; active compounds read high

SMILES | CPE inhibition
CCOC(=O)c1c(NC(=O)C2(C)Cc3ccccc3C(=O)O2)sc2c1CCCC2 (stereo not drawn) | 4.8% (inactive)
COc1cccc(NC(=O)CN(C)C(=O)COc2ccc3ccccc3c2)c1 | 0.135% (inactive)
CC(C)CC(=O)NC1(C(F)(F)F)C(=O)N(CC(C)C)C2=C1C(=O)CC(C)(C)C2 (stereo not drawn) | inactive
Cc1cc(C(=O)N/N=C/c2cc(Br)cc([N+](=O)[O-])c2O)c2ccccc2n1 | 0.34% (inactive)
CCOc1cc(/C=C(\C#N)C(N)=O)ccc1OS(=O)(=O)c1ccccc1 | 0.64% (inactive)
O=C(c1cccc(NS(=O)(=O)c2ccc(F)c(F)c2)c1)N1CCN(C(c2ccccc2)c2ccccc2)CC1 | 39.5% (active)
O=C(COc1ccccc1-c1ccccc1)NCCN1C(=O)S/C(=C\c2cccnc2)C1=O | 2.91% (inactive)
CN(C)S(=O)(=O)c1cccc(NC(=O)CSc2nc3ccccc3n2-c2ccccc2)c1 | 6.67% (inactive)
COc1cccc(OCCOCCOc2ccc(C)cc2[N+](=O)[O-])c1 | inactive
COc1cccc(SCc2noc(C(=O)NCCC(C)C)c2C(=O)NCCC(C)C)c1 | 23% (active)
COc1cccc(C(Nc2ccccn2)c2c(NC(=O)c3ccco3)sc(C)c2C)c1 (stereo not drawn) | 31% (active)
CN(c1cccc(NC(=O)CN(c2ccc(Cl)c(Cl)c2)S(=O)(=O)c2ccccc2)c1)S(C)(=O)=O | 5.86% (inactive)
COc1ccc(CCNC(=O)COc2ccc(S(=O)(=O)NC3CCCCC3)cc2Cl)cc1OC | 2.27% (inactive)
N#CC(C#N)=C1C=CC=CN1/C(=C\c1ccco1)C(=O)c1ccc(-c2ccccc2)cc1 | inactive
CCOc1ccc(/C=C2\SC(N3CCc4ccccc4C3)=NC2=O)cc1 | 17.6% (active)
CC(C)NC(=S)NC(=O)c1ccc(-c2ccccc2)cc1 | 0.805% (inactive)
O=C(CSc1nc2ccccc2s1)NC1CCCc2ccccc21 (stereo not drawn) | 0.775% (inactive)
O=C(/C(=C\c1ccccc1)c1nc2ccccc2[nH]1)c1ccc(Cl)cc1 | inactive
COc1ccc(CCNC(=O)COC(=O)C2CCCCC2)cc1 | 0.035% (inactive)
CCNC(=O)/C(C#N)=C/c1c(N2CCN(Cc3ccc4c(c3)OCO4)CC2)nc2c(C)cccn2c1=O | inactive
C/C(=N\NC(=S)NCCc1ccccc1)c1ccc(Cl)cc1 | 1.61% (inactive)
Cc1onc(-c2c(F)cccc2Cl)c1C(=O)NC(=S)NCc1cccnc1 | inactive
COc1ccc(NC(=O)CCCC2CCCCC2)cc1S(=O)(=O)N1CCCCC1 | 0.425% (inactive)
